Screening results (PubChem)
Pf growth 96h = P. falciparum growth inhibition at 96 hours; P. falciparum luciferase reporter growth, 96 h; Potency, µM (titrated, usually from 28.7 µM), inactives show at the top dose activity change, negative = inhibition, usual class: inhibitors; 6.9% of 320,000 active; AID 504834; note: potency is the fitted concentration of half-maximal effect
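Cell-based qHTS: luciferase-tagged P. falciparum in erythrocytes (2% hematocrit, 0.05% parasitemia final) incubated with compounds for 96 hours, 37 C, 5% CO2; luciferase detection reagent then added and luminescence measured.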
HCMV antiviral = inhibitors of human cytomegalovirus. HFF cells, HCMV-luciferase reporter, 72 h; active compounds read low. activity change, negative = inhibition, % at 57.5 µM. 4.5% of 410,000 active. AID 1259415; in the data active = activity change below about -60%; inconclusive = no clear call, values can overlap the other calls; inactive = above about -39%
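HFF cells seeded 16 h at 37C, treated with compounds, infected with luciferase-reporter HCMV at MOI 1 PFU/cell; luciferase read at 72 h post infection, normalized to buffer-only and Salinomycin controls.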
Pf growth 48h = P. falciparum growth inhibition at 48 hours (one generation); 5.9% of 310,000 active; Potency, µM (top dose mostly 28.7 µM), for inactives: at the highest dose activity change, negative = inhibition, hits mostly inhibitors; AID 504832; P. falciparum luciferase growth in erythrocytes, 48 h; note: potency is the fitted concentration of half-maximal effect
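Cell-based growth assay: transgenic P. falciparum expressing firefly luciferase, cultured in red cells within RPMI 1640 containing 0.5% w/v Albumax, 24 mM bicarbonate and gentamycin. A drop in luciferase activity indicates inhibition.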
HCV inh = blocks hepatitis C virus | Potency, µM (doses to about 41.8 µM), without a hit: at the top dose activity change, negative = inhibition, hits mostly inhibitors | Huh7.5.1 HCVcc-Cre infection, luciferase reporter, 44 h | 3.4% of 340,000 active; note: potency is the fitted concentration of half-maximal effect
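Infectious HCVcc-Cre (~0.5 moi) was added to cells just after compound, with cells seeded 4 h earlier at 1,000 per well. Luciferase activity after 44 h culture reported infection; substrate was incubated 15 min at room temperature before reading.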
An asterisk follows results filed as active; [ ] = another dose, or the depositor's remark. Sampled rows, rich in hits. Any-hit rate of the full collection: about 13%. Unless noted, calls come from the whole dose curve; as a rule, active = well fitted inhibition curve with a large enough effect; inconclusive = small, poorly fitted or top-dose-only effect, or another doubt; inactive = no such curve, though single readings can be large or run the other way. % is set by controls: 0 for no effect and ±100 for the full control effect.

What do the screens show for `Cc1ccc(C)c(S(=O)(=O)c2c(N)n(/N=C/c3ccco3)c3nc4ccccc4nc23)c1`?
Pf growth 96h: inconclusive; HCMV antiviral: -31; Pf growth 48h: 10µM*; HCV inh: inconclusive

Results for COc1ccc(S(=O)(=O)N2CCOCC2)cc1NC(=O)C1CC1 ?
HCMV antiviral: -15; HCV inh: 4%

What do the screens show for `COc1ccccc1NS(=O)(=O)c1cc(NC(=O)c2cccs2)ccc1N1CCOCC1`?
Pf growth 96h: inconclusive; HCMV antiviral: -34; Pf growth 48h: 9.3µM*; HCV inh: inconclusive

Results for O=C(COc1ccc(Br)cc1Cl)NC1CCN(Cc2ccccc2)CC1 ?
Pf growth 96h: 12µM*; HCMV antiviral: 8; Pf growth 48h: inconclusive; HCV inh: 11µM*

What do the screens show for `Cc1cc2c(cc1C)NC(CC(=O)Nc1cccc(C)c1C)C(=O)N2` (configuration not stated)?
HCMV antiviral: -13

What do the screens show for `Cc1ccc2[nH]c3c(c2c1)CCCC3=O`?
Pf growth 96h: 85%; HCMV antiviral: 145; Pf growth 48h: 38%; HCV inh: 10µM*

Results for C#CCN(C[C@H]1[C@H](OC(=O)NCCCCCC)[C@H](OC(=O)NCCCCCC)CN(C(=O)OC(C)C)N1C(=O)OC(C)C)S(=O)(=O)c1ccc(C)cc1 ?
HCMV antiviral: -6

What do the screens show for `COc1cc(-c2nnc(SCCOc3ccc(Cl)cc3)o2)cc(OC)c1OC`?
HCMV antiviral: -3

Results for COc1ccc(C(=O)/C=C/C(=O)N(CC(=O)NCCC(C)C)Cc2cccs2)c(O)c1 ?
Pf growth 96h: 6%; HCMV antiviral: -100*; Pf growth 48h: inconclusive; HCV inh: 11µM*

How did CCOC(=O)c1c(C)[nH]c(C)c1C(=O)COC(=O)/C=C/c1ccc(OC(F)F)cc1 do in these assays?
Pf growth 96h: inconclusive; HCMV antiviral: -4; Pf growth 48h: inconclusive; HCV inh: 32µM*

Results for CCc1cccc(NC(=O)CSc2nnc(-c3cc4occc4n3C)n2-c2ccccc2C)c1 ?
HCMV antiviral: 0

How did O=C(Nc1ncc(Cc2ccc(SC(F)F)cc2)s1)c1ccc(OC(F)F)cc1 do in these assays?
Pf growth 96h: 30%; HCMV antiviral: -86*; Pf growth 48h: 6%; HCV inh: inconclusive

Results for O=C(NCCN1CCCC1)c1ccc2c(c1)N(Cc1ccc(F)cc1)C(=O)c1ccccc1S2=O (configuration not stated) ?
Pf growth 96h: inconclusive; HCMV antiviral: -9; Pf growth 48h: 12µM*; HCV inh: -6%

How did O=C(COc1cccc(C(F)(F)F)c1)Nc1ccc(S(=O)(=O)N2CCCCC2)cc1 do in these assays?
Pf growth 96h: 9.3µM*; HCMV antiviral: -24; Pf growth 48h: inconclusive; HCV inh: 25µM*

What do the screens show for `COc1cc(NC(=O)c2ccccc2)c(OC)cc1NC(=O)CN1CCCCC1`?
Pf growth 96h: 15%; HCMV antiviral: -3; Pf growth 48h: inconclusive; HCV inh: inconclusive

Results for Cn1c(N2CCN(C(c3ccccc3)c3ccccc3)CC2)nc2ccccc21 ?
Pf growth 96h: 13µM*; HCMV antiviral: -25; Pf growth 48h: inconclusive; HCV inh: inconclusive

How did CC(=O)n1c(-c2ccccc2)c(CO)c2ccccc21 do in these assays?
Pf growth 96h: inconclusive; HCMV antiviral: -17; Pf growth 48h: 31%; HCV inh: -25%

How did N#Cc1ccc2nc(-c3ccc(CN4CCC(c5nc6ccccc6[nH]5)CC4)cc3)c(-c3ccccc3)nc2c1 do in these assays?
HCMV antiviral: 10

What do the screens show for `Cc1cc(F)ccc1S(=O)(=O)N1CCCOC1CNC(=O)C(=O)NCCc1c[nH]c2ccccc12` (configuration not stated)?
Pf growth 96h: 9.3µM*; HCMV antiviral: -36; Pf growth 48h: inconclusive; HCV inh: 11µM*

What do the screens show for `O=C(/C=C/c1ccc(Cl)cc1Cl)NC(=S)Nc1ccc(CN2CCOCC2)cc1`?
Pf growth 96h: 11%; HCMV antiviral: -28; Pf growth 48h: -8%; HCV inh: 8%

How did COc1ccc(/C=C/C(=O)Nc2cccc(S(=O)(=O)NC3=NCCCCC3)c2)cc1 do in these assays?
Pf growth 96h: 90%; HCMV antiviral: -5; Pf growth 48h: 56%; HCV inh: inconclusive

How did COc1cccc(CNC(=O)c2ccc3c(c2)nc2n3CCC(C)C2)c1OC (configuration not stated) do in these assays?
HCMV antiviral: -10

Results for Cc1nc2ccc(S(=O)(=O)NCC(=O)Nc3ccc(F)cc3F)cc2s1 ?
HCMV antiviral: 33

How did Nc1ccn(CC(=O)NCc2ccccc2)c(=O)n1 do in these assays?
Pf growth 96h: 34%; HCMV antiviral: 23; Pf growth 48h: 37%; HCV inh: 21%

How did Nc1nc(SCC(=O)Nc2ccc(C(F)(F)F)cc2)[nH]c(=O)c1NC(=O)c1ccc(F)c(F)c1 do in these assays?
Pf growth 96h: inconclusive; HCMV antiviral: 25; Pf growth 48h: 5%; HCV inh: 8%

What do the screens show for `COc1cc(-c2nc(Cc3c(F)cccc3Cl)no2)cc(OC)c1OC`?
Pf growth 96h: inconclusive; HCMV antiviral: -5; Pf growth 48h: 12µM*; HCV inh: inconclusive

What do the screens show for `COc1cccc(CNC(=O)c2cnc(N3CCCCC3)c3ccccc23)c1`?
HCMV antiviral: 23

How did Cc1cc(NC2=CC(=O)C(=O)c3ccccc32)no1 do in these assays?
HCMV antiviral: -102*; HCV inh: inconclusive

How did Nc1ccccc1C(=O)/C=C/c1ccc2c(c1)OCO2 do in these assays?
Pf growth 96h: 73%; HCMV antiviral: -71*; Pf growth 48h: 221%; HCV inh: -2%[8.37 µM]

Results for Cc1ccc(-n2nc3c(=O)n(CCCC(=O)NC(C)c4ccccc4)nc(C)c3c2C)cc1 (configuration not stated) ?
HCMV antiviral: 22

What do the screens show for `O=C(Nc1cccc(-c2cccc(F)c2)c1)C1CCN(Cc2ccco2)CC1`?
Pf growth 96h: -7%; HCMV antiviral: inconclusive; Pf growth 48h: -3%; HCV inh: inconclusive

Results for CNCCCOc1ccc2c(c1)CCC2 ?
Pf growth 96h: 11%[5.75 µM]; HCMV antiviral: -3; Pf growth 48h: inconclusive; HCV inh: -14%

Results for CCOC(=O)c1c(C)[nH]c(C)c1S(=O)(=O)NCC(=O)Nc1cccc(Cl)c1 ?
HCMV antiviral: 0

How did CCn1c(=O)cc(SCC(=O)N2CCOCC2)c2ccccc21 do in these assays?
Pf growth 96h: inconclusive; HCMV antiviral: 111; Pf growth 48h: 20%; HCV inh: 15%

How did O=C1C(Cl)=C(Nc2ccc(O)cc2)C(=O)c2ccccc21 do in these assays?
Pf growth 96h: -15%; HCMV antiviral: -99*; Pf growth 48h: inconclusive; HCV inh: inconclusive
